According to the supplement of paper PMC10849652:
About 7,900 targets were measured; listed, in parts, are those with a hit and a random draw of the rest. About 0.6% of all pairs of compound and target were hits.

Key:
Assay in all cases: log2 fold change, soluble protein after heating vs DMSO (PISA); higher = thermal stabilisation; K562 cells, 10 uM, 30 min; active = over 0.2 and 3.5 SD of the protein, either way, in both replicates (recomputed)
[1] = compound: CC1=C(C=C(C=C1)NC(=O)C2=CC(=CC=C2)C(C)(C)C#N)NC3=CC4=C(C=C3)N=CN(C4=O)C
Summary of the method: (§1)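 Quantification of soluble protein used TMTpro 16plex LC-MS/MS, with channel sums equalised. Samples were the supernatant after 21,000xg for 90 min of pooled aliquots from K562 cells (2×10^6 cells/mL) treated with 10 μM compound for 30 min, heated for 3 min over 48°C-58°C, and extracted in PBS with 0.5% NP-40 at 4°C. Values, from duplicates, describe thermal stability against control samples on a log2 fold-change scale.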

[2] = compound: CC1=C(C=C(C=C1)NC(=O)C2=CC(=CC=C2)N(C)C)NC(=O)C3=CC=C(C=C3)O
Summary of the method: as §1

[3] = compound: CC1=CC=C(C=C1)SC2=C3C=C(SC3=CN=C2)C(=O)N
Summary of the method: as §1

[4] = compound: CC1=NC(=CC=C1)C2=C(N=C(N2)C(C)(C)C)C3=CC4=NC=CN=C4C=C3
Summary of the method: as §1

[5] = compound: CCCCN(Cc1ccc(C(=O)NO)cc1)C(=O)Nc1ccccc1 [Nexturastat A]
Summary of the method: as §1

[6] = compound: CCCS(=O)(=O)Nc1ccc(F)c(C(=O)c2c[nH]c3ncc(-c4ccc(Cl)cc4)cc23)c1F [vemurafenib]
Summary of the method: as §1

[7] = compound: CCCS(=O)(=O)Nc1ccc(F)c(C(=O)c2c[nH]c3ncc(Cl)cc23)c1F
Summary of the method: as §1

[8] = compound: CCCc1cc(C)[nH]c(=O)c1CNC(=O)c1cc(-c2ccnc(N3CCN(C)CC3)c2)cc2c1cnn2C(C)C
Summary of the method: as §1

[9] = compound: CCN(CC)Cc1ccc2cc(COC(=O)Nc3ccc(C(=O)NO)cc3)ccc2c1 [givinostat]
Summary of the method: as §1

[10] = compound: CCN(CCCOc1ccc2c(Nc3cc(CC(=O)Nc4cccc(F)c4)[nH]n3)ncnc2c1)CCOP(=O)(O)O [barasertib]
Summary of the method: as §1

[11] = compound: CC[C@@H]1C(=O)N(C)c2cnc(Nc3ccc(C(=O)NC4CCN(C)CC4)cc3OC)nc2N1C1CCCC1
Summary of the method: as §1

[12] = compound: CC[C@@H]1C(=O)N(C)c2cnc(Nc3ccc(C(=O)N[C@H]4CC[C@H](N5CCN(CC6CC6)CC5)CC4)cc3OC)nc2N1C(C)C [volasertib]
Summary of the method: as §1

[13] = compound: CC[C@H](C)N1C=C(C2=C(C=C(C=C21)C3=CN=C(C=C3)N4CCNCC4)C(=O)NCC5=C(C=C(NC5=O)C)C)C
Summary of the method: as §1

[14] = compound: CC[C@H](C)[C@@H](C(=O)N[C@@H]([C@@H](C)O)C(=O)N[C@@H](CC(C)C)C(=O)[C@]1(CO1)C)NC(=O)[C@H]([C@@H](C)CC)N(C)C(=O)C [epoxomicin]
Summary of the method: as §1

[15] = compound: CCn1c(C(=O)N(C2CC2)C2CC2)cc2c3c(ncn3C)c(Nc3cc(C)n(C)n3)nc21
Summary of the method: as §1

[16] = compound: CCn1cc(-c2ccnc3[nH]c(-c4cccc(CN(C)C)c4)cc23)c(-c2ccc(NC(=O)N(C)C)cc2)n1
Summary of the method: as §1

[17] = compound: CN(C)CC(=O)Nc1ccc2[nH]c(=O)c3ccccc3c2c1
Summary of the method: as §1

[18] = compound: CN(CCOC1=CC=C(C=C1)C[C@H]2C(=O)NC(=O)S2)C3=CC=CC=N3 (racemic) [rosiglitazone]
Summary of the method: as §1

[19] = compound: CN1C2=C(C3=C1C(=O)N(N=C3)CC4=CC(=CC=C4)N)SC(=C2)S(=O)C
Summary of the method: as §1

[20] = compound: CN1CCC(CNc2ccc3ncc(-c4cccc(OC(F)(F)F)c4)n3n2)CC1
Summary of the method: as §1

Measured: log2 fold change

PPP2R5C isoform 4 (UniProt Q13362)
Chain of UniProt Q13362 (Q13362 whole entry, looked up): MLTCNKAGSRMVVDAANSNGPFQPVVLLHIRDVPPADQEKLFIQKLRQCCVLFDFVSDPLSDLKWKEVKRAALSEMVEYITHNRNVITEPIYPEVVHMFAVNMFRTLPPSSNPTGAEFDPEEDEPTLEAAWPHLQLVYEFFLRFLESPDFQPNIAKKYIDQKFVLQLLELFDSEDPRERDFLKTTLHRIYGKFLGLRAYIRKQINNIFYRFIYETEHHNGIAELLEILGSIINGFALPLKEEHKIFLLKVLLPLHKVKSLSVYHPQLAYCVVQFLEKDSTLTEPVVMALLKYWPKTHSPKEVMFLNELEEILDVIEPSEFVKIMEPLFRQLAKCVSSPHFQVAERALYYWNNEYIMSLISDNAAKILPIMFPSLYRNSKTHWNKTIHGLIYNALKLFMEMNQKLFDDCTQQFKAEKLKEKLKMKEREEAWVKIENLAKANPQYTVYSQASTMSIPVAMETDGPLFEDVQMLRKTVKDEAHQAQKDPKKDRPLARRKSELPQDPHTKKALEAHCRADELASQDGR
inactive: [1] -0.016 | [2] 0.004 | [3] 0.014 | [4] -0.064 | [5] 0.016 | [6] 0.074 | [7] -0.004 | [8] -0.027 | [9] -0.001 | [10] 0.057 | [11] -0.069 | [12] -0.127 | [13] 0.042 | [14] 0.19 | [15] 0.018 | [16] -0.099 | [17] -0.048 | [18] 0.052 | [19] -0.003 | [20] -0.11

PSMC4 (UniProt P43686)
Chain of UniProt P43686 (P43686 whole entry, looked up): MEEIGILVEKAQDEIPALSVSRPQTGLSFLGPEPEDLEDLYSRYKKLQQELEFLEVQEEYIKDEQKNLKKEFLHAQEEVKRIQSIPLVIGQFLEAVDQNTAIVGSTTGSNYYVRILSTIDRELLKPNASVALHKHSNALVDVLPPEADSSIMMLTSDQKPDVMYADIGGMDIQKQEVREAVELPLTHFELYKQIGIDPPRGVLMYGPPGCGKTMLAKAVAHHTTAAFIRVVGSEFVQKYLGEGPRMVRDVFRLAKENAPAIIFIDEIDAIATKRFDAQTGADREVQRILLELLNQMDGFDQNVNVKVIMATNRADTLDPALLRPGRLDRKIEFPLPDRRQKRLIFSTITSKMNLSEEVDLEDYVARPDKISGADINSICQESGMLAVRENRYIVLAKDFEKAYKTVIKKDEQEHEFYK
inactive: [1] 0.016 | [2] 0.013 | [3] -0.049 | [4] -0.036 | [5] 0.03 | [6] -0.066 | [7] -0.083 | [8] 0.084 | [9] -0.059 | [10] -0.042 | [11] 0.033 | [12] 0.2 | [13] -0.021 | [15] -0.02 | [16] 0.086 | [17] -0.033 | [18] -0.021 | [19] 0.033 | [20] 0.06
active: [14] -0.379

POMP (UniProt Q9Y244)
Chain of UniProt Q9Y244 (Q9Y244 whole entry, looked up): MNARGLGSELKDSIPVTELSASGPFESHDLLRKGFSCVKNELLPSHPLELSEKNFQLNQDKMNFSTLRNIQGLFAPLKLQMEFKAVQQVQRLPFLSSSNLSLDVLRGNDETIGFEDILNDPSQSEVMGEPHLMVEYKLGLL
inactive: [1] 0.024 | [2] 0.075 | [3] -0.069 | [4] 0.076 | [5] 0.145 | [6] -0.023 | [7] -0.023 | [8] 0.016 | [9] -0.045 | [10] 0.054 | [11] 0.097 | [12] -0.049 | [13] 0.008 | [15] -0.005 | [16] 0.021 | [17] -0.018 | [18] -0.059 | [19] -0.02 | [20] -0.004
active: [14] 0.581

PLA2G15 (UniProt Q8NCC3)
Chain of UniProt Q8NCC3 (Q8NCC3 whole entry, looked up): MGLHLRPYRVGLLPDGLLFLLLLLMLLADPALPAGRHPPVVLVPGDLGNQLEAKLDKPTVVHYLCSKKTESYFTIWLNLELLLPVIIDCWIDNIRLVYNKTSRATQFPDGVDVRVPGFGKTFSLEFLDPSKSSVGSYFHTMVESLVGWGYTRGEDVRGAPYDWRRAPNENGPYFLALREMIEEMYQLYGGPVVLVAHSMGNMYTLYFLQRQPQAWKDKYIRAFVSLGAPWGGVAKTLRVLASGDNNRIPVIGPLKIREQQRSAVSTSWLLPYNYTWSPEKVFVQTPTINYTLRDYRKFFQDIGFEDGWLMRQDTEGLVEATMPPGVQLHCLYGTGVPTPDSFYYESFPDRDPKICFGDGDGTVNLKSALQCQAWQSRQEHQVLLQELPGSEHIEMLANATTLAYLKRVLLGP
inactive: [1] 0.04 | [2] -0.013 | [3] 0.005 | [4] -0.026 | [5] 0.089 | [6] 0.044 | [7] 0.001 | [8] -0.063 | [9] 0.019 | [10] 0.024 | [11] -0.084 | [12] -0.166 | [13] 0.026 | [14] 0.01 | [15] -0.017 | [16] 0.005 | [17] 0.006 | [18] 0.027 | [19] 0.043 | [20] -0.076

PSMD1 (UniProt Q99460)
Chain of UniProt Q99460 (Q99460 whole entry, looked up): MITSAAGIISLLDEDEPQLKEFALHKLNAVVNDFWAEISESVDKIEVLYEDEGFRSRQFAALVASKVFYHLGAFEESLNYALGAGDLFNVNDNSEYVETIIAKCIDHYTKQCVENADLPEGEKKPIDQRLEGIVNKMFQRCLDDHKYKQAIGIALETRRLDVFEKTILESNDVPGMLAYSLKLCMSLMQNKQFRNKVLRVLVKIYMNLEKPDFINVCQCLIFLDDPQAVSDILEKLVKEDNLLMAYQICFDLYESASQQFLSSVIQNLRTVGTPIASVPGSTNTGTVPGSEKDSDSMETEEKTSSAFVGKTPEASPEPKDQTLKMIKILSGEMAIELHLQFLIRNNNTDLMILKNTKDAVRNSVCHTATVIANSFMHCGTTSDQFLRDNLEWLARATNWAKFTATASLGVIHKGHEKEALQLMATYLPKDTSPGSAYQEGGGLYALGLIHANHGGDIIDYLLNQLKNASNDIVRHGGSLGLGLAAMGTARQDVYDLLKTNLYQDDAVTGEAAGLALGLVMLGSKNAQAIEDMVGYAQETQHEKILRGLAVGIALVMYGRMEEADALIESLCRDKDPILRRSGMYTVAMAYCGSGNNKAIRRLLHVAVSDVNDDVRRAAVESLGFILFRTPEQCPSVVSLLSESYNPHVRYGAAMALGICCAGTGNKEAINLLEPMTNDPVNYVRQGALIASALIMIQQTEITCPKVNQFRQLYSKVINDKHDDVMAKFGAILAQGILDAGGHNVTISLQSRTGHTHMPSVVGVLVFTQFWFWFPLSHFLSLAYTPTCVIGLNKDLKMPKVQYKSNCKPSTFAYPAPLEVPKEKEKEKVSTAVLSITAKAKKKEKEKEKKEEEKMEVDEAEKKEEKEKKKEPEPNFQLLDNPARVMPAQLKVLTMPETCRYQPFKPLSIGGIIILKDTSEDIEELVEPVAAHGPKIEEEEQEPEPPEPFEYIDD
inactive: [1] 0.06 | [2] 0.021 | [3] -0.001 | [4] -0.011 | [5] 0.055 | [6] -0.041 | [7] -0.049 | [8] 0.05 | [9] -0.046 | [10] -0.036 | [11] 0.042 | [12] 0.146 | [13] -0.001 | [14] -0.278 | [15] 0.015 | [16] 0.028 | [17] -0.005 | [18] -0.026 | [19] 0.043 | [20] 0.059

PRKAB2 (UniProt O43741)
Chain of UniProt O43741 (O43741 whole entry, looked up): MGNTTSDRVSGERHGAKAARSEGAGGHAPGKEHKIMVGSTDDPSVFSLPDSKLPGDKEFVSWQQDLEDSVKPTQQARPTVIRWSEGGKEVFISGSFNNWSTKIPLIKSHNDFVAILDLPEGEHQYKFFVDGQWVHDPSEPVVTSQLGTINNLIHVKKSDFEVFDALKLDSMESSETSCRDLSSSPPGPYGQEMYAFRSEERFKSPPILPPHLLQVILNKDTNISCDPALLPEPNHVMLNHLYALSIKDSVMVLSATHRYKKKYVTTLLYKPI
inactive: [1] 0.122 | [2] -0.015 | [3] 0.106 | [4] 0.118 | [5] -0.079 | [6] 0.074 | [7] 0.177 | [8] -0.18 | [9] 0.027 | [10] 0.067 | [11] 0.085 | [12] -0.185 | [13] 0.022 | [14] 0.205 | [15] 0.013 | [16] -0.089 | [17] 0.067 | [18] 0.044 | [19] 0.043 | [20] -0.247

PSPC1 (UniProt Q8WXF1)
Chain of UniProt Q8WXF1 (Q8WXF1 whole entry, looked up): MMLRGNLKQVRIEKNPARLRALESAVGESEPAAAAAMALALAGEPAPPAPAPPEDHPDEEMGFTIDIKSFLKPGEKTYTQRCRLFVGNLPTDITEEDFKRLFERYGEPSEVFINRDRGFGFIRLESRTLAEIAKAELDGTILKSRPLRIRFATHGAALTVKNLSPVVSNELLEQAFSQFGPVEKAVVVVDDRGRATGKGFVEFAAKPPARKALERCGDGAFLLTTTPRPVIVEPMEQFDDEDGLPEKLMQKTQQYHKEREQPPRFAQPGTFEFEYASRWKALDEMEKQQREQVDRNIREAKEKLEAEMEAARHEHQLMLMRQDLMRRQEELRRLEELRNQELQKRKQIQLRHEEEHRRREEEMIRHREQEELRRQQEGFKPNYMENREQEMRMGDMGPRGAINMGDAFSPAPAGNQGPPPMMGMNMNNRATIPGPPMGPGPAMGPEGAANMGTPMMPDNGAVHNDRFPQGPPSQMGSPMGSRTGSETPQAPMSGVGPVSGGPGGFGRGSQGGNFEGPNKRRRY
inactive: [1] 0.022 | [2] 0.011 | [3] 0.01 | [4] 0.007 | [5] 0.053 | [6] -0.003 | [7] 0.135 | [8] 0.167 | [9] 0.036 | [10] 0.01 | [11] -0.046 | [12] -0.167 | [13] 0.1 | [14] 0.031 | [15] 0.003 | [16] -0.054 | [17] 0.012 | [18] -0.058 | [19] 0.041 | [20] 0.029

PSMA3 (UniProt P25788)
Chain of UniProt P25788 (P25788 whole entry, looked up): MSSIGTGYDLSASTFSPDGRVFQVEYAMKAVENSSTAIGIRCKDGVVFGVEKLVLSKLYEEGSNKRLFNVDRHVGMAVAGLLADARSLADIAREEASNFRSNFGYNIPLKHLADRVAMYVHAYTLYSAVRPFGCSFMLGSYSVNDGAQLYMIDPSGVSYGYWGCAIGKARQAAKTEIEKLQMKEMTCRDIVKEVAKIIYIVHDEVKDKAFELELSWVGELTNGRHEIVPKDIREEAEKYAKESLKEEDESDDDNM
inactive: [1] 0.01 | [2] 0.027 | [3] -0.025 | [4] 0.013 | [5] -0.039 | [6] -0.001 | [7] -0.019 | [8] -0.011 | [9] -0.011 | [10] -0.034 | [11] 0.067 | [12] 0.134 | [13] -0.025 | [14] -0.169 | [15] 0.043 | [16] 0.002 | [17] -0.003 | [18] -0.039 | [19] -0.027 | [20] 0.046
